Experimental data published in ChEMBL document CHEMBL3988442, “University of Dundee, Small-Polar-MMV Screening Library” (2021).
Among all 48,000 compounds or so, about 13,000 (27%) showed an effect of 50% or more. The list shows a part of the results.

Each compound was assayed on Wolbachia pipientis (assay: Anti-Wolbachia Cell-Based Screen). Conditions: 5 µM.
Format: functional
Design: scale not given: in the data most compounds retested in dose-response had high values

Compound	Percent Effect
CNC(=O)c1cccc(C2CNCCN2C(C)=O)c1 (configuration not stated)	-19.14%
CN1CCCCC(C2CCN(S(=O)(=O)c3cn(C)cn3)CC2)C1=O (configuration not stated)	106.2%
CC[C@@]1(O)CCN(c2ncc(Cl)cc2F)C[C@H]1O	-11.81%
Cc1ccc(C(=O)N2CCCC(N)CC2)cc1N1CCNC1=O (configuration not stated)	-4.611%
COc1ccccc1CN(Cc1cccnc1)Cc1nccs1	-55.96%
O=C(C1CC=CC1)N1C[C@@H]2[C@@H](C1)OCC(=O)N2Cc1cccnc1	-8.253%
Cc1nn(CCC(=O)NC(C(=O)O)c2c(C)n[nH]c2C)c(C)c1C (configuration not stated)	9.182%
CSCCC(Nc1nc(C)cc(C)n1)C(=O)NC1CCCC1 (configuration not stated)	67.42%
O=S1(=O)c2cnccc2OC(COc2ccccc2)CN1CC1CC1 (configuration not stated)	96.1%
Cn1cnc2c1CCN(Cc1csc(C3CCCCC3)n1)C2	104.6%
CN(CC(=O)NCC(C)(C)c1ccc2c(c1)OCO2)c1cnccn1	-4.592%
Cc1cc(F)c2c(c1)CCCN2C(=O)c1cncc(Br)c1	14.39%
O=C(CS(=O)(=O)Cc1ccc(F)cc1)NC1CCCCNC1=O (configuration not stated)	104.6%
CNC(=O)CS(=O)(=O)C1CCN(S(=O)(=O)c2cccnc2)CC1	10.97%
CC(C)N(Cc1cccc(F)c1)Cc1nc2c(cnn2C)c(=O)[nH]1	-9.693%
O=C(Nc1ccc(F)cc1)C1CSCN1 (configuration not stated)	136.1%
COc1cccc(CNc2cnn(C)c(=O)c2Cl)c1	-15.43%
CC(C)C(=O)NCCNc1nccc(-c2cc(C(=O)O)ccn2)n1	-18.63%
CCOCCn1nc(C)cc1C(=O)N1CCCC[C@H](N(C)C)C1	-3.082%
COc1cc(CN2CCCCCC2c2cccs2)cc(OC)c1OC (configuration not stated)	88.88%
CN1CCN(CC2CC2)C(=O)c2cnc(N3CCCC3)nc21	-1.77%
O=C(O)C1CCCCN1C(=O)c1cccc(C(F)(F)F)c1 (configuration not stated)	1.382%
CCN1CCOCC2(CCCN(C(=O)c3ccccc3F)C2)C1.O=C(O)C(F)(F)F (configuration not stated)	106.1%
CCCc1nc(CN2CCN(CC(O)c3ccccc3)CC2)no1 (configuration not stated)	-2.88%
Cc1noc(CNc2ccccc2N2CCCCC2)n1	5.096%
Cc1nc(N2CCOCC2)sc1C(=O)NCC(C)(C)N1CCCCC1	59.39%

Compound	Percent Effect
CC(C)[C@H]1CN(S(=O)(=O)c2cccnc2)C[C@@H]1N	-3.763%
COc1ccc(-n2ccc(C(=O)NCCN3CCCCC3C)n2)cc1 (configuration not stated)	-3.568%
CCOC(=O)NC(CNC(=O)c1ncccn1)CC(C)C (configuration not stated)	3.45%
COCC1CC2(CCN(C(=O)c3ccc(C)nc3)CC2)CO1.O=C(O)C(F)(F)F (configuration not stated)	-3.949%
CCc1ncc(C(=O)NCC2CCN(Cc3ccncc3)CC2)cn1	-2.292%
O=C(C1CCCC1)N1CC2(CCCN(C3COC3)C2)Cc2ccccc21 (configuration not stated)	99.05%
CCCC(=O)N1CCN(c2cc(-n3cnc(C)c3C)nc(C)n2)CC1	-4.899%
O=C(O)C(F)(F)F.O=C(O)C(F)(F)F.c1cncc(N2CCCn3nnc(CN4CCCCC4)c3C2)c1	109.4%
COc1ccc2[nH]nc(CN3CCC(C(C)N4CCCC4)CC3)c2c1 (configuration not stated)	-10.16%
COc1ccc(C(=O)NC2CCN(c3ncccn3)CC2)cc1F	13.96%
CCc1ccc(CNCC2CCN(CCO)CC2)cc1	-51.45%
Cc1ccc(CN(CC(=O)NC2CCOCC2)c2ccc(F)cc2)o1	-4.166%
N#Cc1cccc(CN2C[C@@H](F)[C@@H](OCc3nc4cnccc4[nH]3)C2)c1	-8.923%
CN1[C@H]2CC[C@@H]1CN(C(=O)c1sccc1S(N)(=O)=O)CC2	-9.156%
c1cc(-c2noc(CN3CCc4c(ncn4C4CC4)C3)n2)cs1	0.1339%
CC(C)OCCCNC(=O)CSc1nnc(OC(C)C)s1	-7.044%
O=C(O)c1ccc(OC2CCOCC2)cc1	3.994%
CC(=O)NCc1ccc(C(=O)N2CCCCC2Cn2cccn2)o1 (configuration not stated)	-0.4212%
Cc1ncc(C(=O)N2CC(C(=O)N3CCOCC3)C2)c(C)n1	106.6%
Cc1cccc(Cn2cc(C)c(N)n2)c1	142%
CC(C)CN1CC(C(=O)NCCc2c[nH]cn2)CC1=O (configuration not stated)	10.41%
Cc1nnc([C@]23COC[C@H]2CN(Cc2cccs2)C3)o1.O=C(O)C(F)(F)F	0.3646%
COc1cccc(CNc2c(C)nn(C(C)C)c2C)c1.Cl	-5.673%
Cc1ccc(-c2noc(C(O)CC(C)C)n2)nn1 (configuration not stated)	-5.785%
Cn1ncc2c1C(COCC1CC1)CN(CC1CC1)C2 (configuration not stated)	3.494%
O=C(CCCc1nc2ccccc2[nH]1)N1CCCC1c1ccccn1 (configuration not stated)	-11.11%

Compound	Percent Effect
COCCN1CCC(C(=O)N(C)CCOc2ccc(C)cc2Cl)C1 (configuration not stated)	-22.94%
N#Cc1cccnc1N1CCCC(CO)(Cc2cccc(Cl)c2)C1 (configuration not stated)	-4.475%
CCCn1cc(C(=O)N(C)Cc2nc(-c3ccccn3)no2)c(C)n1	4.948%
Cn1ncc(C(=O)OCC2CCN(c3ccccc3)C2)c1C(F)F (configuration not stated)	4.797%
N#Cc1ccc(OCCN2CCc3c(ncn3C3CC3)C2)cc1	2.68%
Cc1cc(NC(=O)CN2CCn3c(nnc3C3CC3)C2)n(C)n1	-5.451%
Cc1ccc(Sc2ccc(CN3CCC4(CCCNC4=O)C3)o2)cc1 (configuration not stated)	5.94%
Cc1ccoc1C(=O)N1CCOCC2(CCN(c3ncccn3)C2)C1.O=C(O)C(F)(F)F (configuration not stated)	0.2458%
O=C(c1cccs1)N1CCC(O)(CN2CCc3ccccc3C2)C1 (configuration not stated)	-8.795%
Cc1cccc(N2CCC3(CCCN3Cc3cnn(C)c3C)CC2)n1	9.163%
O=C(Cc1ccc2c(c1)OCCO2)N1CCCC(n2cncn2)C1 (configuration not stated)	8.803%
CNCc1ccc([C@@H]2CN(C(C)=O)C[C@H]2C(N)=O)cc1.Cl	129.4%
CCCC(=O)N1CC[C@@H]2[C@H](CC1)N(Cc1cccc(C)n1)CCS2(=O)=O.O=C(O)C(F)(F)F	0.2499%
Cc1ccc(OCC(O)CNC(=O)C2(c3ccc(F)cc3)CC2)cc1 (configuration not stated)	-8.798%
CNS(=O)(=O)c1cccc(CNCc2ccsc2)c1	4.811%
CCOc1cc(CNC(=O)N2CCC(Cc3cnn(C)c3)C2)ccn1 (configuration not stated)	0.1866%
CC1CCCN(C(=O)CCc2cccnc2)C1 (configuration not stated)	-4.583%
Fc1ccc(-c2cnc(CNC3CCc4ncnn4C3)o2)cc1 (configuration not stated)	7.148%
CCCc1cc(CNC2CCN(c3nc(C)cc(C)n3)CC2)on1	99.03%
OC(CN1CCN(Cc2nnc(C3CC3)o2)CC1)c1ccccc1 (configuration not stated)	-2.421%
Cc1nnc(C2Cc3ccccc3CN2Cc2nc(C3CC3)no2)o1 (configuration not stated)	-2.569%
Cc1noc2nc(C3CCN(Cc4cccnc4)CC3)cc(C(F)F)c12.Cl	-9.901%
O=C(C1CC1)N1CCN(c2ccc(-n3cncn3)nn2)CC1	7.785%
COc1ccc(Br)cc1SCCS(C)(=O)=O	106.5%
Cc1nn2c(nc1=O)-c1ccccc1NC2C(=O)O (configuration not stated)	-8.075%
COc1ccc(N2CCN(C(=O)CCn3nccc3C)C(C)C2)cc1 (configuration not stated)	-2.814%

Compound	Percent Effect
COCc1nccc(C2CCCN(Cc3ccc(SC)cc3)C2)n1 (configuration not stated)	-16.87%
Cc1ccc(CNC(=O)NCc2ccco2)s1	117.2%
Cc1ccc(-c2nc(CCNCc3ccncc3)co2)cc1	83.41%
CS(=O)(=O)N1CCC2(CC1)CC(NCc1ccco1)c1ccccc12.O=C(O)C(F)(F)F (configuration not stated)	91.69%
CC[C@@H](CO)Nc1cc(-c2cn[nH]c2)ncn1	98.52%
Fc1cc(F)cc(CN2CCC(c3cc4ncccc4cn3)CC2)c1	115.3%
COc1cccc(-c2noc(C3CCN(Cc4ccncc4)C3)n2)c1 (configuration not stated)	126.2%
CO[C@H]1CN(C(C)C)C[C@@H]1NC(=O)c1cc(COc2ccccc2)[nH]n1	-19.38%
CCC(NC(=O)NCc1ccoc1C)c1c(C)nn(C)c1C (configuration not stated)	3.251%
CNC(=O)[C@@H]1COC[C@H]2CN(C(=O)c3cccc(OC)c3)C[C@H]21	4.207%
O=C(Nc1ccccc1)[C@H]1O[C@H](CCN2CCNCC2)CC[C@@H]1O	1.571%
CSC1=Nc2c(cnn2-c2ccc(Cl)cc2)C2=NCCCN12	101%
CN(C)CC1(O)CCN(C(=O)Cc2ccc3c(c2)CCCC3)C1 (configuration not stated)	97.61%
COc1ccnc(N2C[C@@H](NS(=O)(=O)N(C)C)[C@H](C(C)C)C2)n1	1.494%
O=C(c1ccccn1)N1CCC(Nc2cccnn2)CC1	18.78%
CCN(C(=O)c1nc2c(s1)CCCN2C(C)=O)C(C)C	127.1%
CCC(=O)NC1CCCN(Cn2nc(C(C)(C)C)ccc2=O)C1 (configuration not stated)	-0.4021%
CCC(Nc1nc(CCN)nc2ccccc12)c1cccs1 (configuration not stated)	21.59%
CCCn1[nH]cc/c1=N\C(=O)CN1CCCC1Cn1cc(C)cn1 (configuration not stated)	-13.34%
Cc1cnc(CN(C)C2CCN(Cc3nc4ccccc4n3C)C2)o1 (configuration not stated)	4.653%
CC(C)Nc1ccc(-c2ccnc3c2ccn3C)nn1	-2.658%
c1ccc2cc(OCCN3CCn4c(nnc4C4CC4)C3)ccc2c1	2.138%
CC(C)N1CCOCC2(CN(Cc3cccs3)CCO2)C1.O=C(O)C(F)(F)F.O=C(O)C(F)(F)F (configuration not stated)	7.639%
Cc1cnc2c(c1NCc1ccncc1)c(=O)n(C)c(=O)n2C	-24.16%
